Values without a mark were called inactive. Inconclusive results are not listed. A call without a number means that no potency is given here. The source made the active and inactive calls. Unless noted, calls come from the whole dose curve; as a rule, active = well fitted curve in the direction sought with a large enough effect; inconclusive = small, poorly fitted or top-dose-only effect, or another doubt; inactive = no such curve, though single readings can be large; an effect the other way counts as inactive or inconclusive.
Columns and labels:
[1] = target: Lysosomal acid glucosylceramidase (Homo sapiens) (UniProt P04062); test: Glucocerebrosidase-p2 (AID 348; in the data active = potency below about 10 µM; note: potency is the fitted concentration of half-maximal effect); conditions: purified GBA, blue fluorogenic substrate, 40 min
Sequence of Lysosomal acid glucosylceramidase (Homo sapiens) (P04062 whole entry, looked up): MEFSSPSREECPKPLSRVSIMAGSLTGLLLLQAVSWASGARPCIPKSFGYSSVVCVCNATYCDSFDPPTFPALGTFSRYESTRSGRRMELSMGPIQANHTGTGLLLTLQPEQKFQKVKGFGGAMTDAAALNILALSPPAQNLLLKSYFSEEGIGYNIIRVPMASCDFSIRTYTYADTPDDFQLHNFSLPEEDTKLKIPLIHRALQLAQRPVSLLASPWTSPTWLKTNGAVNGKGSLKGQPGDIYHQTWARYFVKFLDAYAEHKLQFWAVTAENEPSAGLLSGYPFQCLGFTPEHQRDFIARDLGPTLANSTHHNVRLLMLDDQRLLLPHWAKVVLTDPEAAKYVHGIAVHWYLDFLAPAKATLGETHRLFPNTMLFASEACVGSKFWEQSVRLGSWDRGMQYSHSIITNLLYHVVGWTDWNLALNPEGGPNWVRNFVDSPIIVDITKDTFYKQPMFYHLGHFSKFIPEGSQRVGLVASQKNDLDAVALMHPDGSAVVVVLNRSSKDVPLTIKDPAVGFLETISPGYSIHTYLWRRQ
Outline: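 Normal human glucocerebrosidase (0.2 nM) with blue fluorogenic substrate (80 uM final) in citrate/phosphate pH 5.9 with 10mM sodium taurocholate, 0.01% tween-20; 40 min RT, NaOH/glycine stop; fluorescence Ex 365/Em 440; AC50 from a titration from 0.6 nM upwards.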

[2] = target: Cytochrome P450 1A2 (Homo sapiens) (UniProt P05177); test: p450-cyp1a2 (AID 410; calls by dose curve; note: potency is the fitted concentration of half-maximal effect); conditions: recombinant CYP1A2, luciferin-ME demethylation, luminescence; series mostly up to 57 µM
Sequence of Cytochrome P450 1A2 (Homo sapiens) (P05177 whole entry, looked up): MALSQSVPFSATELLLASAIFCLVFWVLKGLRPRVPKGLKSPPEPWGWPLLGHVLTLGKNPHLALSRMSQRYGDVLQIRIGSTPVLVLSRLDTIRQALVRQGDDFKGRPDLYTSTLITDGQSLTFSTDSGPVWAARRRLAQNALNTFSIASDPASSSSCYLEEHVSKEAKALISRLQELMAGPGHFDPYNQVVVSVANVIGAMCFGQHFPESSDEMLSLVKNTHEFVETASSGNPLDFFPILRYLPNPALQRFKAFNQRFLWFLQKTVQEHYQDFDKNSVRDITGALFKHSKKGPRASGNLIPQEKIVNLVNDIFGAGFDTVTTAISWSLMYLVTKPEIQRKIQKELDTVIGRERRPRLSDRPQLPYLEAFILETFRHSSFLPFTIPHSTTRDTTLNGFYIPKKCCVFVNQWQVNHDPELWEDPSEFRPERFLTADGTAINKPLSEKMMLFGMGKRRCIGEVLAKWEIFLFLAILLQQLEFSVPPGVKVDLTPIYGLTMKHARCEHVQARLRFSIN
Outline: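 20nM CYP1A2, 100uM Luciferin-ME (=Km), 100mM KPO4; cpd 10 min RT; +NADPH regen, 60 min RT; stop/detect 20 min; luminescence. Normalized to furafylline 57 uM = full inhibition.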

[3] = NFAT Signaling Pathway (AID 444; active = well fitted curve in either direction with a large enough effect, not every such curve was filed as active;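 note: carbachol stimulus at about its EC50 of 1 µM final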); conditions: Jurkat NFAT-bla M1, carbachol, beta-lactamase ratio, 5 h; at 7.69 µM (top of the series) unless noted
Outline: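 Jurkat cells carrying an NFAT-driven β-lactamase reporter and co-transfected muscarinic M1 receptor were treated with compound plus carbachol (1 uM final, an EC50 level) for 5 h at 37 °C. CCF4 loading followed for 1 h at RT; 460/530 nm ratio gave %activity.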

[4] = Stat Signaling Pathway (AID 446; active = well fitted curve in either direction with a large enough effect, not every such curve was filed as active;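 note: ME-180 cervical cancer cells given 40 pM IL-6 alongside compound; SIE-controlled beta-lactamase reporter measured as 460/530 nm FRET emission ratio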); conditions: ME-180 SIE beta-lactamase reporter, IL-6 stimulated, 5 h; at 7.69 µM (top of the series) unless noted
Outline: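 FRET read-out (405 nm excitation, 460/530 nm emission) of a beta-lactamase reporter under a STAT-inducible element in ME-180 cervical carcinoma cells. Cells with compound receive 40 pM IL-6 for 5 h. Values are normalised to AC90 stimulation and AC90 JAK-inhibitor controls.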

[5] = target: Glucocorticoid receptor (Homo sapiens) (UniProt P04150); test: GR-GFP Redistribution (AID 450;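 active = compounds whose dose series gives a full or clear partial fitted curve of increased nuclear translocation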; note: potency is the fitted concentration of half-maximal effect); conditions: U2OS GR-GFP nuclear translocation, laser cytometry, 2 h
Sequence of Glucocorticoid receptor (Homo sapiens) (P04150 whole entry, looked up, the tested form may be a part): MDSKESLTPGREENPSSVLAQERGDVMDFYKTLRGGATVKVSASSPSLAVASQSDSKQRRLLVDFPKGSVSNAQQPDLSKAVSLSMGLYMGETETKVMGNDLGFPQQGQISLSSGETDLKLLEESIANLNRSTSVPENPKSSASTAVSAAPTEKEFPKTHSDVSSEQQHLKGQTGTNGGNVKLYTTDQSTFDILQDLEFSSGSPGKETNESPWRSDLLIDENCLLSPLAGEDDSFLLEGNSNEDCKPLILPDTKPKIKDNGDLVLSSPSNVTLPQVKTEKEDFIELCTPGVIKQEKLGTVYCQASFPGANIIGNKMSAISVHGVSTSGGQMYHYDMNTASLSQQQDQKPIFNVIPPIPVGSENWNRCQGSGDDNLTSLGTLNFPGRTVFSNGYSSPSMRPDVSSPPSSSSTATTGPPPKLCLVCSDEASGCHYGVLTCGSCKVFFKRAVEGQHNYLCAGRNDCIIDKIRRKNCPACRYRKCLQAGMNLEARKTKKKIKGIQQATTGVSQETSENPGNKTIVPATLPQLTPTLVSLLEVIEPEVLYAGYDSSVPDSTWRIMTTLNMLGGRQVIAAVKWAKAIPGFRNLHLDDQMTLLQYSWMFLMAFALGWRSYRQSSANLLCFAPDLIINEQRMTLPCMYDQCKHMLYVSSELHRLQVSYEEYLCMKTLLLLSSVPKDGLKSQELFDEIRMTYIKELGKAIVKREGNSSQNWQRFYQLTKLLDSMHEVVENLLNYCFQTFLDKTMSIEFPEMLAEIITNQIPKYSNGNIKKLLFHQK

[6] = target: Glucocorticoid receptor (Homo sapiens) (UniProt P04150); test: GR-EFC Redistribution (AID 451; calls by dose curve; note: potency is the fitted concentration of half-maximal effect); conditions: CHO-K1 GR-EFC translocation, beta-gal luminescence, 2 h
Outline: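 CHO-K1 cells stably expressing nuclear-localized β-gal enzyme acceptor and GR fused C-terminally to the enzyme donor fragment; ligand-driven nuclear translocation restores β-gal by complementation. Compounds titrated up to 46 uM final, 2 h at 37 °C; luminescence read.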

[7] = target: Mitogen-activated protein kinase 10 (Mus musculus) (UniProt Q61831); test: JNK3 AlphaScreen Assay (AID 530; active = well fitted curve in either direction with a large enough effect, not every such curve was filed as active;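 note: kinase came from lysate of stimulated human HepG2 cells; signal reports phosphorylation of biotinylated GST-cJun 1-79 at Ser73 with 10 µM ATP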); conditions: JNK3 lysate, c-Jun phosphorylation; series mostly up to 57.1 µM
Outline: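 Biotinylated GST-cJun(1-79) served as substrate for JNK3 in HepG2 lysates stimulated with IL-1beta and TNF-alpha. ATP was 10 uM final, pH 7.6. Ser73 phosphorylation was quantified by AlphaScreen (680 nm excitation).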

[8] = target: 3',5'-cyclic-AMP phosphodiesterase 4B (Homo sapiens) (UniProt Q07343); test: qHTS Assay for Inhibitors of PDE-IV (AID 607; active = well fitted activation curve with a large enough effect in the main read-out, with a control signal flat, not every such curve was filed as active); conditions: HEK293 ACTOne CNG channel cells, membrane potential fluorescence; series mostly up to 22.9 µM
Sequence of 3',5'-cyclic-AMP phosphodiesterase 4B (Homo sapiens) (Q07343 whole entry, looked up): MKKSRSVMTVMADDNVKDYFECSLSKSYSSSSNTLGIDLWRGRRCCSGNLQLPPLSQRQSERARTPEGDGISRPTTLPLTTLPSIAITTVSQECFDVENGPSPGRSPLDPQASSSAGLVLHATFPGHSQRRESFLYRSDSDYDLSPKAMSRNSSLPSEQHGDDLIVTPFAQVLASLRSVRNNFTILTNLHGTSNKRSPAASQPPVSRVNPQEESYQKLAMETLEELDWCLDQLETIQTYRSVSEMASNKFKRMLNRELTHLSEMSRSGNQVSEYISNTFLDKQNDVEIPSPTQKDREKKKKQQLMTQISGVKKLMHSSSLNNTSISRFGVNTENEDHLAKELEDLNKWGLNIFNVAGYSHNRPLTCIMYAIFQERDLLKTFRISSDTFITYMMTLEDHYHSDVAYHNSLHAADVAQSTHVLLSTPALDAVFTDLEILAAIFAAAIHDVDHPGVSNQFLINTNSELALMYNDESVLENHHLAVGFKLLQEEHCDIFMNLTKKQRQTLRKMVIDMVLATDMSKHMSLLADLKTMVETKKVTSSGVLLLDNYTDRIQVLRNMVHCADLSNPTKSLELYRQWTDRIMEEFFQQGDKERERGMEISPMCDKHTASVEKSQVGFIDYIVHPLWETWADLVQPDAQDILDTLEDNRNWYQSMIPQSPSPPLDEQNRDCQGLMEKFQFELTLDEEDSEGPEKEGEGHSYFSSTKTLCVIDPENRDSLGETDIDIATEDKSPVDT
Outline: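 Cell-based read-out of cAMP via a modified cyclic nucleotide-gated channel and membrane potential dye (535/590 nm) in HEK293 cells expressing PDE4 endogenously. Compounds tested up to 22.9 uM final; 100 uM RO 20-1724 reference.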

[9] = target: Cytochrome P450 3A4 (Homo sapiens) (UniProt P08684); test: qHTS Assay for Inhibitors and Substrates of Cytochrome P450 3A4 (AID 884); conditions: recombinant CYP3A4, Luciferin-PPXE luminescence; series mostly up to 57.1 µM; note: potency is the fitted concentration of half-maximal effect; nearly all actives have a fitted effect of over 50% in size
Sequence of Cytochrome P450 3A4 (Homo sapiens) (P08684 whole entry, looked up): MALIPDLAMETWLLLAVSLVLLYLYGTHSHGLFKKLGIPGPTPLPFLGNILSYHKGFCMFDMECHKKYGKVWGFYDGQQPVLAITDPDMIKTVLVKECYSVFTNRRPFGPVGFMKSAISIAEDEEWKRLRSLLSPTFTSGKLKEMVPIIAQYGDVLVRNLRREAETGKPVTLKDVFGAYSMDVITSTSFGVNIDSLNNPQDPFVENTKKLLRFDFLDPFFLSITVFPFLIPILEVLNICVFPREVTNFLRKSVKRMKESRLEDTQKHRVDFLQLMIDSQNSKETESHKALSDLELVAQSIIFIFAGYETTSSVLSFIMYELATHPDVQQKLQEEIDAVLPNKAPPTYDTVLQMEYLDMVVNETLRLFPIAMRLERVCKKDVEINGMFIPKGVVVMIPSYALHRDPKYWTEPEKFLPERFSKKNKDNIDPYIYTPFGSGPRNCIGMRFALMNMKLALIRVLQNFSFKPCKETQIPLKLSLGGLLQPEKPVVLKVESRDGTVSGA
Outline: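 Luminescent readout of luciferin produced by CYP3A4 (20 nM) dealkylation of Luciferin-PPXE, 25 uM (its KM). NADPH-driven reaction ran 60 min at RT after 10 min compound preincubation; data scaled to 57 uM ketoconazole as 100% inhibition.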

[10] = target: Cytochrome P450 3A4 (Homo sapiens) (UniProt P08684); test: qHTS Assay for Activators of Cytochrome P450 3A4 (AID 885); conditions: recombinant CYP3A4, Luciferin-PPXE luminescence, 60 min; series mostly up to 57.1 µM; note: nearly all actives have a fitted effect of over 65% in size
Outline: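 Luminescent readout of luciferin formed from 25 uM Luciferin-PPXE (KM level) by 20 nM CYP3A4 in 200 mM KPO4, with 60 min NADPH-driven reaction at room temperature after 10 min compound exposure. Ketoconazole (57 uM) defined 100% inhibition.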

[11] = target: Dual specificity protein kinase CLK4 (Homo sapiens) (UniProt Q9HAZ1); test: qHTS Assay for Inhibitors of CDC-like Kinase 4 (Kinase-Glo Assay) (AID 1770); conditions: recombinant Clk4, Kinase-Glo ATP depletion luminescence; series mostly up to 66.7 µM; note: nearly all actives have a fitted effect of over 65% in size; note: potency is the fitted concentration of half-maximal effect
Sequence of Dual specificity protein kinase CLK4 (Homo sapiens) (Q9HAZ1 whole entry, looked up): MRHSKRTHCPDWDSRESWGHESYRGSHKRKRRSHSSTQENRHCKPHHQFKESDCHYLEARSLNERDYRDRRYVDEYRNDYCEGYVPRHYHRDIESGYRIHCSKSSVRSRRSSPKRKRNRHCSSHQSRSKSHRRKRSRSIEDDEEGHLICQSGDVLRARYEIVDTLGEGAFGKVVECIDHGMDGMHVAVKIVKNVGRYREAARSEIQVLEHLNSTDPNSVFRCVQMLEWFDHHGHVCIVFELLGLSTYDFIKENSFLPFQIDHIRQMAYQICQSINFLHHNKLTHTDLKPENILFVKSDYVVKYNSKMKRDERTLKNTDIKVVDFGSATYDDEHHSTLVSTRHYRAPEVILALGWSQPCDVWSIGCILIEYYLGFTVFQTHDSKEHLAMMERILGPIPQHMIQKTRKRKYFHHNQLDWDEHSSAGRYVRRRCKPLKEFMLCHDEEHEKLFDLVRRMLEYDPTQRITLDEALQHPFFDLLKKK
Outline: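 Luminescent ATP-depletion read-out (Kinase-Glo) after 4.5 h room-temperature reaction of Clk4 (25 nM final) with RS peptide (100 uM) and ATP (1 uM), pH 7.5 Tris buffer with MgCl2 and DTT.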

[12] = target: Dual specificity protein kinase CLK4 (Homo sapiens) (UniProt Q9HAZ1); test: qHTS Assay for Inhibitors of CDC-like Kinase 4 (ADP-Glo Assay) (AID 1771); conditions: recombinant CLK4, ADP-Glo luminescence; series mostly up to 80 µM; note: nearly all actives have a fitted effect of over 70% in size; note: potency is the fitted concentration of half-maximal effect
Outline: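 25 nM Clk4, 100 uM RS peptide, 1 uM ATP (final); 2 mM MgCl2, 0.5 mM EGTA, 2.5 mM DTT, 0.01% Triton X-100; 1 hr RT. ADP-Glo readout: ATP depletion 45 min, conversion/luciferase 30 min, luminescence.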

[13] = target: Dual specificity protein kinase CLK4 (Homo sapiens) (UniProt Q9HAZ1); test: qHTS Assay for Inhibitors of CDC-like Kinase 4 (ADP-FP Assay) (AID 1795); conditions: Transcreener ADP fluorescence polarization; series mostly up to 50 µM; note: nearly all actives have a fitted effect of over 60% in size; note: potency is the fitted concentration of half-maximal effect;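 for activity change, negative = inhibition: recombinant human CLK4 phosphorylating RS repeat peptide at 1 µM ATP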
Outline: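 Kinase activity was measured as ADP production using Transcreener orange tracer (4 nM) and ADP antibody (1 ug/mL) fluorescence polarization, with ADP calculated from a calibration curve. The 1 h reaction contained 6.25 nM Clk4, 1 uM ATP and 100 uM RS peptide at pH 7.5 with Mg2+.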

[14] = target: Ubiquitin carboxyl-terminal hydrolase 1 (Homo sapiens) (UniProt O94782); test: Inhibitors of USP1/UAF1: Pilot qHTS (AID 504865); conditions: purified USP1/UAF1, Ub-rhodamine cleavage fluorescence; series mostly up to 54.9 µM;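 note: rhodamine fluorescence freed from ubiquitin-rhodamine substrate followed over time; top concentration of the series differs between compounds; nearly all actives have a fitted effect of over 35% in size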
Sequence of Ubiquitin carboxyl-terminal hydrolase 1 (Homo sapiens) (O94782 whole entry, looked up): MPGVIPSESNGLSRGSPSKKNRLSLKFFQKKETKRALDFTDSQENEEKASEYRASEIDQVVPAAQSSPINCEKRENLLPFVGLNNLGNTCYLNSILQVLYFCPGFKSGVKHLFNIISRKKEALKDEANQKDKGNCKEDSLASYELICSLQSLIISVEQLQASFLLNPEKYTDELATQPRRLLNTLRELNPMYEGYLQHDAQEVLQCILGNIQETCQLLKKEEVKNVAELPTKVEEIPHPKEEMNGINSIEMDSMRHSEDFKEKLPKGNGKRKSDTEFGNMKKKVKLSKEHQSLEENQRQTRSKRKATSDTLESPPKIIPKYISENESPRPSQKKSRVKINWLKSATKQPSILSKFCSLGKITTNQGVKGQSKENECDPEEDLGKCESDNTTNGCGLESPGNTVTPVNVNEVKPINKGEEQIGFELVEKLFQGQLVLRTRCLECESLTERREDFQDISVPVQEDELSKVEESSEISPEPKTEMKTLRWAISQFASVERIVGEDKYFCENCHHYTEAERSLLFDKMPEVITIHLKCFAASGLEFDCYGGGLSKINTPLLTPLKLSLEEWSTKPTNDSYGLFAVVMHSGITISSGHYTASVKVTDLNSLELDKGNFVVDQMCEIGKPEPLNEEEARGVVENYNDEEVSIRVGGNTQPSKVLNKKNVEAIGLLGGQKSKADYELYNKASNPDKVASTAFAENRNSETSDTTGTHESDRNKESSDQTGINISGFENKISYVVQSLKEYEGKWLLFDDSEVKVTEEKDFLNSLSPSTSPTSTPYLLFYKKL
Outline: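 Deubiquitinase activity followed as kinetic rhodamine fluorescence release from 150 nM Ub-Rho. 1 nM USP1/UAF1 with compound, after 15 min room-temperature preincubation, in HEPES pH 7.8 buffer containing TCEP, EDTA, BSA and Tween-20.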

[15] = Primary qHTS for small molecule stabilizers of the endoplasmic reticulum resident proteome: Secreted ER Calcium Modulated Protein (SERCaMP) assay (AID 1508630); conditions: SH-SY5Y GLuc-SERCaMP (Gaussia luciferase released on ER calcium loss) secretion, thapsigargin, luminescence; series mostly up to 38.4 µM
Outline: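 The SH-SY5Y reporter protocol was run at 3 concentrations up to 38.3 uM (primary) or 11 concentrations (follow-up): 16 h compound, 100 nM thapsigargin for 4 h, then extracellular luciferase luminescence.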

[16] = AP1 Signaling Pathway (AID 357; active = well fitted curve in either direction with a large enough effect, not every such curve was filed as active;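 note: ME-180 reporter cells stimulated with EGF at its EC50 level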); conditions: ME-180 (cervical carcinoma) AP-1-bla reporter, EGF-induced, beta-lactamase ratio, 5 h; at 7.69 µM (top of the series) unless noted
Outline: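 In this screen, ME-180 cells in Opti-MEM with 0.5% dialyzed FBS received EC50 EGF and compound titrations for 5 h. AP-1 reporter beta-lactamase was detected via CCF4 ratio, giving AC50 for positive and negative modulators.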

[17] = target: Cytochrome P450 2D6 (Homo sapiens) (UniProt P10635); test: qHTS Assay for Inhibitors and Substrates of Cytochrome P450 2D6 (AID 891); conditions: recombinant CYP2D6, luciferin-ME EGE luminescence; series mostly up to 57.1 µM; note: potency is the fitted concentration of half-maximal effect; nearly all actives have a fitted effect of over 60% in size
Outline: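 Luminescent read-out of luciferin formed by 5 nM human CYP2D6 demethylating 30 uM Luciferin-ME EGE (Km level) over 60 min at room temperature after NADPH regeneration addition. Data normalized to full inhibition by 1.43 uM quinidine.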

[18] = target: Cytochrome P450 2C19 (Homo sapiens) (UniProt P33261); test: qHTS Assay for Inhibitors and Substrates of Cytochrome P450 2C19 (AID 899); conditions: recombinant CYP2C19, luciferin-H EGE luminescence; series mostly up to 57.1 µM; note: potency is the fitted concentration of half-maximal effect; nearly all actives have a fitted effect of over 60% in size
Sequence of Cytochrome P450 2C19 (Homo sapiens) (P33261 whole entry, looked up): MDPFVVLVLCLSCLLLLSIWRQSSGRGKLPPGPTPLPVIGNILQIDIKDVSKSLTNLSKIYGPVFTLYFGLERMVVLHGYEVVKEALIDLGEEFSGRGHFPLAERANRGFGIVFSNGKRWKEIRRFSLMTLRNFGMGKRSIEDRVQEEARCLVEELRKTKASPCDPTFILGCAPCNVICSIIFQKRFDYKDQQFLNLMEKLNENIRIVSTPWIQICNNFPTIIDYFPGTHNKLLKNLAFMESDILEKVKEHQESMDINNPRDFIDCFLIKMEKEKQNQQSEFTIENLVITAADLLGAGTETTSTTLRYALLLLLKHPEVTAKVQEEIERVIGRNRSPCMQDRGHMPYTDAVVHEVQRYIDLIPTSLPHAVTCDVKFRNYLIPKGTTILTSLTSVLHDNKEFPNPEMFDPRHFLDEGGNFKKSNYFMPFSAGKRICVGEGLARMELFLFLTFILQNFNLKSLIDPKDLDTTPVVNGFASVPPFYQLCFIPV
Outline: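 In 50mM KPO4, the reaction held 5nM enzyme and KM-level (10uM) Luciferin-H EGE; it ran 60 min at 37C after NADPH regeneration and a 10 min compound preincubation. Luminescence values were scaled to 57uM ketoconazole as complete inhibition.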

SMILES | Potency [1] [µM] | Potency [2] | activity change, negative = inhibition [3] [%] | activity, negative = inhibition [4] [%] | Potency [5] [µM] | Potency [6] [µM] | Potency [7] | Potency [8] | Potency [9] | Potency [10] | Potency [11] | Potency [12] | Potency [13] | Potency [14] | outcome [15] | activity change, negative = inhibition [16] [%] | Potency [17] | Potency [18]
c1cncc(-c2cncnc2NCc2cccs2)c1 | > 11.4 | 0.316 µM (active) | 23.6 | -4.79 | > 46 | > 46 | inactive | inactive | 2 µM (active) | inactive | inactive | inactive | inactive | inactive | inactive | – | – | –
COc1ccc(-c2nc3cnc(N4CCOCC4)nc3n(Cc3cccc(OC)c3)c2=O)cc1 | > 11.4 | – | 18.6 | – | > 9.22 | > 46 | inactive | inactive | – | – | inactive | inactive | inactive | inactive | inactive | 18.4 | – | –
COc1ccc(-c2nc3cnc(N(C)C)nc3n(CCC#N)c2=O)cc1 | > 11.4 | – | -5.15 | – | > 9.22 | > 46 | inactive | inactive | – | – | inactive | inactive | inactive | inactive | inactive | -7.19 | – | –
COc1ccccc1CNc1ncnc2ccc(-c3ccc4c(c3)OCO4)cc12 | > 11.4 | 0.794 µM (active) | -26.5 | -7.21 | > 46 | > 46 | inactive | – | 1.26 µM (active) | inactive | 0.0794 µM (active) | 0.158 µM (active) | 0.0251 µM (active) | inactive | inactive | – | 0.794 µM (active) | 3.16 µM (active)
CCNc1ncc2nc(-c3cc(F)cc(F)c3)c(=O)n(C3CC3)c2n1 | > 11.4 | – | 23.3 | 28.9 | > 9.22 | – | inactive | inactive | – | – | inactive | inactive | inactive | inactive | inactive | 29.9 | – | –
COc1ccc(-n2c(=O)c(-c3cccs3)nc3cnc(Nc4ccccc4)nc32)cc1 | > 11.4 | – | – | -8.99 | > 9.22 | > 46 | inactive | inactive | – | – | inactive | inactive | inactive | inactive | inactive | -7.98 | – | –

From PubChem BioAssay (NCATS)
